Test [1] concerns the target Cytochrome P450 3A4 (Homo sapiens) (UniProt P08684). Description: qHTS Assay for Inhibitors and Substrates of Cytochrome P450 3A4 (AID 884). Also: nearly all actives have a fitted effect of over 50% in size. Also: potency is read from the fitted curve at half-maximal effect. As to activity change, negative = inhibition: % is scaled to controls: 0 for no effect and ±100 for the full control effect. In outline:
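20 nM human CYP3A4 with 25 uM Luciferin-PPXE (at KM) in 200 mM KPO4, preincubated 10 min with compound; NADPH regeneration started a 60 min RT reaction. Luciferin detected by luminescence, normalized to 57 uM ketoconazole as full inhibition.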

Test [2] in a line: Confirmation and Secondary Assay for Modulators of Hemoglobin Beta Chain Splicing at IVS2 654 locus (AID 910).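 Also: per-well total GFP intensity by laser scanning cytometry after 2-day treatment; % of control where 0% means no effect.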 An outline of the steps:
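HeLa cells stably carrying EGFP interrupted by mutant beta-globin IVS2-654 intron (CMV-driven) were treated with compound for 2 days at 37C; corrected splicing was scored as total peak GFP intensity per well (488 nm excitation, 500-520 nm emission).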

The nature of test [3]: Confirmation and Secondary Assay for Modulators of Hemoglobin Beta Chain Splicing at IVS2 705 locus (AID 930).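 Also: HeLa cells stably expressing the EGFP-705 splicing reporter; GFP fluorescence per well restored by corrected splicing of the IVS2-705 intron in EGFP; % of control where 0% means no effect.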 An outline of the steps:
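Per-well GFP, captured at 1 x 8 µm resolution with 488 nm excitation, served as the read-out for HeLa EGFP-705 cells incubated 2 days with test compound versus DMSO.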

Test [4] is described as follows: qHTS Assay for Lipid Storage Modulators (AID 1519; calls by dose curve; also: potency is read from the fitted curve at half-maximal effect; as to activity change, negative = inhibition: % is scaled to controls: 0 for no effect and ±100 for the full control effect). As to conditions: Drosophila S3 cells, BODIPY lipid droplet/cell ratio, laser cytometry, cells loaded with oleic acid; for activity change, negative = inhibition: at 57.5 µM (top of the series). An outline of the steps: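 Cells seeded at 5,000 per well were treated with compounds over a concentration series and loaded with oleic acid (400 uM, as added). Lipid droplet fluorescence (488 nm excitation, 500-530 nm channel) was read by laser-scanning cytometry and normalized to 20 uM Triacsin C.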

Test [5] deals with Cytochrome P450 3A4 (Homo sapiens) (UniProt P08684). Description: qHTS Assay for Activators of Cytochrome P450 3A4 (AID 885). Also: nearly all actives have a fitted effect of over 65% in size. In outline:
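Steps: enzyme/substrate mix dispensed; compound added, 10 min RT; NADPH regeneration solution added, 60 min RT; luciferin detection buffer stops reaction; 20 min later luminescence measured.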

Where [6] appears, read: measured here: cell count channel max response.
Where [7] appears, read: measured here: lipid channel max response.

SMILES strings stand for the structures. Records with an inconclusive call do not appear. Activity calls are given as the source filed them. Unless noted, calls follow the shape of the dose curve; as a rule, active = well fitted curve in the direction sought with a large enough effect; inconclusive = small, poorly fitted or top-dose-only effect, or another doubt; inactive = no such curve, though single readings can be large; an effect the other way counts as inactive or inconclusive.

Sequence of Cytochrome P450 3A4 (Homo sapiens) (P08684 whole entry, looked up): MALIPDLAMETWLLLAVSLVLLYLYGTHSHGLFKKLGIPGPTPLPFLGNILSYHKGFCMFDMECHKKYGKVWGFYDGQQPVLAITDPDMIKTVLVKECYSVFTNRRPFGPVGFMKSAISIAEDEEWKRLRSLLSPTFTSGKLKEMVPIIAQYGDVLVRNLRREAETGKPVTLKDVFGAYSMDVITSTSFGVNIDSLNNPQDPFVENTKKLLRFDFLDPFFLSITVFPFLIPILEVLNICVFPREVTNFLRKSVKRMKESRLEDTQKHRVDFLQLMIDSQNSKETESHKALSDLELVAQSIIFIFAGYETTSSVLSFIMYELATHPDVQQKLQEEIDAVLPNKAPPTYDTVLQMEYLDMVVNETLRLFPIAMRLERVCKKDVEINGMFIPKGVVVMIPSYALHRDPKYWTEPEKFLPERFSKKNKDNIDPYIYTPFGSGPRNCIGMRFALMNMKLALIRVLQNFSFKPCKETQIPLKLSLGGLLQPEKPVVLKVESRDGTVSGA

For `CCCCCCCCCCCCCCC(C(=O)OC)C(O)(CC(=O)OC)C(=O)OC` (configuration not stated), the Potency entry in test [1], in test [2] and in test [3] was “inactive” throughout. Further, the activity change, negative = inhibition in test [4] was -24% (inactive). Further, the max response was -1.14% in test [4] (setting [6]) and -26.9% in test [4] (setting [7]).
Consider `CC(=O)OC1CC2C(C)(C)C(=O)C=C[C@]2(C)C2CC[C@@]3(C)C(c4ccoc4)OC(=O)C4O[C@@]43[C@]12C` (some centres not stated), for which the Potency in test [1] was 12.6 µM (active). The Potency result in test [5], in test [2] and in test [3] was “inactive” throughout. In test [4], the activity change, negative = inhibition is -1.71% (inactive). Further, the max response in test [4] (setting [6]) and in test [4] (setting [7]) was 11.5% in each case.
As for `O=C(/C=C/c1ccc(O)cc1)c1ccccc1O`, the Potency in test [1] is 1.58 µM (active). The Potency result in test [5] and in test [3] was “inactive” each time. Moreover, the activity change, negative = inhibition in test [4] is -18.4% (inactive). In addition, the figures for the max response in test [4] (setting [6]) and in test [4] (setting [7]) were 5.42% and -11.8%, respectively.
Turning to `O=C(/C=C/c1ccccc1)c1ccc(O[C@H]2OC(CO)C(O)C(O)C2O)cc1O` (some centres not stated), the Potency result in test [1], in test [2] and in test [3] was “inactive” throughout. Also, the activity change, negative = inhibition in test [4] was -0.595% (inactive). The results for the max response in test [4] (setting [6]) and in test [4] (setting [7]) were 18.3% and 22.6%, respectively.
`OCC1OC(n2cnc3c(Cl)ncnc32)C(O)C1O` (configuration not stated): the Potency result in test [1], in test [2] and in test [3] was “inactive” each time. Besides, the activity change, negative = inhibition in test [4] was 1.41% (inactive). The max response in test [4] (setting [6]) came out at 10.1%; in test [4] (setting [7]), 10.3%.
For `COc1ccc2c(c1)OC/C(=C\c1ccc(OC)c(O)c1)C2=O`, in test [1], the Potency was 10 µM (active). Also, the Potency result in test [5], in test [2] and in test [3] was “inactive” each time. In addition, the activity change, negative = inhibition in test [4] is -9.54% (inactive). Besides, the figures for the max response in test [4] (setting [6]) and in test [4] (setting [7]) were 2.46% and -8.22%, respectively.
As to `COC(=O)CC1C2(C)CC34OC5(C)O[C@@]6(C7/C(=C(/O)C(C)C)C(=O)OC(c8ccoc8)[C@]7(C)C(OC(C)=O)C(OC(C)=O)[C@]6(O5)[C@@]13C)C(OC(C)=O)[C@]4(O)C2OC(=O)C(C)C` (some centres not stated), the Potency in test [1] is 12.6 µM (active). For the same compound, the Potency result in test [5], in test [2] and in test [3] was “inactive” throughout. The activity change, negative = inhibition in test [4] is 8.78% (inactive). The figures for the max response in test [4] (setting [6]) and in test [4] (setting [7]) were 16.6% and 29.3%, respectively.
For `COc1ccccc1-c1coc2cc(O)ccc2c1=O`, the Potency in test [1] is 25.1 µM (active). Moreover, the Potency entry in test [5], in test [2] and in test [3] was “inactive” each time. For the same compound, the activity change, negative = inhibition in test [4] is 5.08% (inactive). The max response in test [4] (setting [6]) was -6.55%; in test [4] (setting [7]), 10.3%.
`CC(=O)OC1CC2C(C)(C)C(=O)CC[C@]2(C)C2CC[C@@]3(C)C(c4ccoc4)OC(=O)C4OC43[C@]12C` (some centres not stated): the Potency in test [1] was 3.98 µM (active). Moreover, the Potency result in test [5], in test [2] and in test [3] was “inactive” throughout. Moreover, the activity change, negative = inhibition in test [4] is 5.91% (inactive). Also, the max response in test [4] (setting [6]) stood at 22.7%; in test [4] (setting [7]) it was 27.2%.
For `CNC(CC(=O)O)C(=O)O` (configuration not stated), the Potency result in test [1], in test [2] and in test [3] was “inactive” in each case. The activity change, negative = inhibition in test [4] was 0.835% (inactive). In addition, the max response in test [4] (setting [6]) came out at 10.8%; in test [4] (setting [7]), 11.7%.
With `COC(=O)CC1C(C)(C)C(=O)C2CC3=C(CC[C@]4(C)C3=CC(=O)OC4c3ccoc3)[C@@]1(C)C2=O` (some centres not stated), the Potency in test [1] was 2.51 µM (active). Also, the Potency result in test [5], in test [2] and in test [3] was “inactive” each time. For the same compound, the activity change, negative = inhibition in test [4] was -1.73% (inactive). The max response in test [4] (setting [6]) is 16%; in test [4] (setting [7]) it was 14.2%.
As to `COC(=O)CC1C(C)(C)C(OC(C)=O)C2[C@H](OC(C)=O)[C@]34O[C@]2(O)[C@]1(C)C3CC[C@]1(C)C4=CC(=O)OC1c1ccoc1` (some centres not stated), the Potency in test [1] was 2 µM (active); in test [4], 15.8 µM (active). Besides, the Potency result in test [5], in test [2] and in test [3] was “inactive” throughout. The max response in test [4] (setting [6]) is -16.6%; in test [4] (setting [7]), -68.9%.
Turning to `Oc1cc(O)c2c(c1)OC(c1cc(O)c(O)c(O)c1)C(O)C2` (configuration not stated), the Potency entry in test [1], in test [2] and in test [3] was “inactive” in each case. Besides, the activity change, negative = inhibition in test [4] was 12.8% (inactive). The max response in test [4] (setting [6]) is 12.7%; in test [4] (setting [7]) it was 24.8%.
`CC12CCC3c4ccc(OCc5ccccc5)cc4CCC3C1CC(O)C2O` (configuration not stated): the Potency entry in test [1], in test [2] and in test [3] was “inactive” in each case. The activity change, negative = inhibition in test [4] is 3.93% (inactive). The figures for the max response in test [4] (setting [6]) and in test [4] (setting [7]) were 2.78% and 8.16%, respectively.
On to `CC(=O)OC1CC(OC(C)=O)[C@]2(C)C(CC(O)[C@]3(C)C2CC[C@@]2(C)C(c4ccoc4)OC(=O)C4O[C@]432)C1(C)C` (some centres not stated), for which, in test [1], the Potency is 2.51 µM (active). Also, the Potency entry in test [5], in test [2] and in test [3] was “inactive” throughout. In addition, the activity change, negative = inhibition in test [4] is -15.6% (inactive). Moreover, the max response in test [4] (setting [6]) is -1.7%; in test [4] (setting [7]), -11.8%.
`COC(=O)C(O)C1C(C)(C)C(OC(C)=O)C2CC3=C4CC(=O)OC(c5ccoc5)[C@]4(C)CCC3[C@@]1(C)C2=O` (some centres not stated): the Potency in test [1] was 10 µM (active). In addition, the Potency entry in test [5], in test [2] and in test [3] was “inactive” each time. For the same compound, in test [4], the activity change, negative = inhibition is 0.311% (inactive). Further, the max response worked out at 4.91% in test [4] (setting [6]) and 8.34% in test [4] (setting [7]).
As to `CC(=O)OC1CC[C@]2(C)C(CC[C@@]3(C)C2C(=O)C=C2C4C(C)C(C)CC[C@@]4(C(=O)O)CCC23C)C1(C)C` (some centres not stated), in test [1], the Potency was 25.1 µM (active). In addition, the Potency entry in test [5], in test [2] and in test [3] was “inactive” each time. The activity change, negative = inhibition in test [4] was 0.887% (inactive). For the same compound, the max response in test [4] (setting [6]) was found to be 18.2%; in test [4] (setting [7]), 20.8%.

For the origin of these results see PubChem BioAssay (NCATS).
